Results from PubChem BioAssay (NCATS).
Results filed as inconclusive are left out. Values without a mark were called inactive. Active and inactive are the calls of the source. The call rests on the fitted dose curve.

test: Validation screen for inhibitors of Lassa infection (AID 463096); conditions: Lassa virus infection, cell-based; series mostly up to 46.1 µM; activity change, negative = inhibition: at the top concentration
On the % scale 0 is the no-effect control and ±100 the full control effect; potency means the concentration at half of the fitted maximal effect.

SMILES	activity change, negative = inhibition [%]	Potency
CCCN1C[C@H](CSC)C[C@@H]2c3cccc4[nH]cc(c34)C[C@H]21	-13.4	
Cc1nc2n(c(=O)c1CCN1CCC(c3noc4cc(F)ccc34)CC1)CCCC2	-21.2	
Nc1nnc(-c2cccc(Cl)c2Cl)c(N)n1	26.3	
CCOC(=O)c1ncn2c1CN(C)C(=O)c1cc(F)ccc1-2	7.31	
NC(=O)OCC(COC(N)=O)c1ccccc1	-18.8	
CC(=O)CCCCn1c(=O)c2c(ncn2C)n(C)c1=O	3.07	
COC(=O)[C@H]1[C@H]2C[C@@H]3c4[nH]c5cc(OC)ccc5c4CCN3C[C@H]2C[C@@H](OC(=O)c2cc(OC)c(OC)c(OC)c2)[C@@H]1OC		7.94 µM (active)
CCN(CC)CCNC(=O)c1cc(Cl)c(N)cc1OC	12.8	
Oc1ccc(C2CNCCc3c2cc(O)c(O)c3Cl)cc1 (stereo unspecified)	26.6	
CC(CN1c2ccccc2Sc2ccccc21)N(C)C (stereo unspecified)	-47	
O=C1CCC(N2C(=O)c3ccccc3C2=O)C(=O)N1 (stereo unspecified)	-35.3	
